Source: PubChem BioAssay (EPA / NIEHS)
Records with an inconclusive call do not appear. Calls of active or inactive are those of the source. Rule for the calls: active = hit-call score of the fitted dose curve at least 0.9, where 1 is the maximum; inconclusive = response in the unintended direction; inactive = score below 0.9.

target: rat Thyrotropin Releasing Hormone Receptor (TRH), Trhr (gene 25570) (UniProt Q01717); test: NVS_GPCR_rTRH: NovaScreen (NVS) G Protein-Coupled Receptor Assay for rat Thyrotropin Releasing Hormone Receptor (TRH) (AID 2283329);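 note: hit means lower bound tracer signal versus DMSO baseline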
Sequence (Q01717 whole entry, looked up): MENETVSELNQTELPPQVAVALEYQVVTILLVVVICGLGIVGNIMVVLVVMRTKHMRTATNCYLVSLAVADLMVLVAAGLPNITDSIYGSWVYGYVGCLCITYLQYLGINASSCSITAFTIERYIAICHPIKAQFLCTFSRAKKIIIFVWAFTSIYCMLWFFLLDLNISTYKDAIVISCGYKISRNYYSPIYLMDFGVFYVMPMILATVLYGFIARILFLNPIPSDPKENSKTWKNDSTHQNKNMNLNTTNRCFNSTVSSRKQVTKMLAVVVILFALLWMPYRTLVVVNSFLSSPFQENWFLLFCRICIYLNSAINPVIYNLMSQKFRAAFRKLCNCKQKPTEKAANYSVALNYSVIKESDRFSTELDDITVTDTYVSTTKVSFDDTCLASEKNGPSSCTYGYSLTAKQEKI
Procedure: NVS_GPCR_rTRH is a biochemical, single-readout assay that uses extracted gene-proteins from Rat forebrain membranes in a tissue-based cell-free assay. Measurements were taken 4 hours after chemical dosing in a 48-well plate.NVS_GPCR_rTRH is one of one assay component(s) measured or calculated from the NVS_GPCR_rTRH assay. It is designed to make measurements of radioligand binding, a form of binding reporter, as detected with scintillation counting signals by Filter-based radiodetection technology.Data from the assay component NVS_GPCR_rTRH was analyzed into 1 assay endpoint. This assay endpoint, NVS_GPCR_rTRH, was analyzed in the positive analysis fitting direction relative to DMSO as the negative control and baseline of activity. Using a type of binding reporter, loss-of-signal activity can be used to understand changes in the binding as they relate to the gene Trhr. Furthermore, this assay endpoint can be referred to as a primary readout, because the performed assay has only produced 1 assay endpoint. To generalize the intended target to other relatable targets, this assay endpoint is annotated to the gpcr intended target family, where the subfamily is rhodopsin-like receptor.
Binding assays used specific radioligands (tritiated, iodinated) with non-radioactive competitive displacement ligands in agonist or antagonist protocols (as indicated) and various reference compounds and inhibitors to titrate specific binding to receptors and transporters. Most enzyme assays (CYPs, kinases, phosphatases, proteases, HDACs) used recombinant protein and specific substrates (fluorescence mostly, some colorimetric and radioactive) and inhibitors, followed by a biochemical separation of substrate and product. All assays for the biochemical HTS were initially run in duplicate at a single concentration (10 uM for CYP450 assays and 25 uM for all others). […] Each assay was run with positive and negative controls, and concurrent controls on every plate. The follow-up (secondary) screen tested active chemical-pairs in concentration series, as well as a few additional assays not tested in the primary screen, some selected negative inactives, and several cases re-run in the concentration series for confirmatory purposes.

outcome, inactive:
COS(=O)(=O)O
OCCc1ccccc1
CCNCCO
c1ccc(Oc2ccccc2)cc1
CCCCCCCCCCCC(=O)OCC(O)CO (configuration not stated)
CCOC(=O)C1OC1c1ccccc1 (configuration not stated)
CSCCC=O
C=C[Si]1(C)O[Si](C)(C=C)O[Si](C)(C=C)O[Si](C)(C=C)O1 (configuration not stated)
COC(=O)c1ccc(C)cc1C1=NC(C)(C(C)C)C(=O)N1 (configuration not stated) (tested in a mixture with another compound)
CCCCCCCCSCCO
CCOC(=O)[C@@H](C)Oc1ccc(Oc2nc3ccc(Cl)cc3o2)cc1
CN(C)c1cccc(O)c1
C=Cc1ccc(C)cc1
C1=CC2C3C=CC(C3)C2C1 (configuration not stated)
O=CCc1ccccc1
CC(=O)O[C@H]1C[C@@H]2CC[C@@]1(C)C2(C)C
CCCCCC(=O)CC
CCC(=O)O[C@@H]1C[C@H]2CC[C@]1(C)C2(C)C
O=[N+]([O-])c1ccc(O)cc1C(F)(F)F
OC[C@H]1O[C@@H]2O[C@H]3[C@H](O)[C@@H](O)[C@@H](O[C@H]4[C@H](O)[C@@H](O)[C@@H](O[C@H]5[C@H](O)[C@@H](O)[C@@H](O[C@H]6[C@H](O)[C@@H](O)[C@@H](O[C@H]7[C@H](O)[C@@H](O)[C@@H](O[C@H]8[C@H](O)[C@@H](O)[C@@H](O[C@H]9[C@H](O)[C@@H](O)[C@@H](O[C@H]1[C@H](O)[C@H]2O)O[C@@H]9CO)O[C@@H]8CO)O[C@@H]7CO)O[C@@H]6CO)O[C@@H]5CO)O[C@@H]4CO)O[C@@H]3CO
CCCCCCCCN1CCCC1=O
C=CC(C)(O)CCC=C(C)C (configuration not stated)
O=C1OC(=O)c2c(Cl)c(Cl)c(Cl)c(Cl)c21
CCCCCCCCC=CCCCCCCCC1=NCCN1CCO
CC(C=O)Cc1ccc(C(C)(C)C)cc1 (configuration not stated)
CN1CCOCC1
CCCCCCCCCCCCCCN(CCO)CCO
